# Screening results deposited in PubChem by National Center for Advancing Translational Sciences (NCATS).
# Sampled rows, rich in hits. Any-hit rate of the full collection: about 21%.
# TDP1 cell CPT = DT40-hTDP1 cell growth loss with CPT | chicken DT40 Tdp1-/-;hTDP1 cells + 20 nM CPT, ATP luminescence, 48 h | Potency, µM (titrated, usually from 46.2 µM), for inactives: top-dose activity change, negative = growth inhibition, most hits filed as inhibitors | 12% of 420,000 active | AID 686979; further: potency means the concentration at half of the fitted maximal effect; on the % scale 0 is the no-effect control and ±100 the full control effect; nearly all actives have a fitted effect of over 55% in size
#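 Chicken DT40 Tdp1-/- cells stably complemented with human TDP1 were seeded at 400 cells/well in medium containing 20 nM camptothecin, exposed to pin-transferred compounds, and grown at 37 °C for at least 48 hr. Viability was read as ATP luminescence.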
# ClpP mod = qHTS Assay for Activators of ClpP; purified B. subtilis ClpP, FRET peptide cleavage, 20 min; 1.9% of 340,000 active; Potency, µM (highest dose often 57.5 µM), for inactives: at the top dose activity change, negative = active; active means well fitted falling curve with a large enough effect; inconclusive means small, poorly fitted or top-dose-only effect; inactive means no such curve, though single readings can be large or run the other way; further: potency means the concentration at half of the fitted maximal effect; the source files actives as falling curves though it sought activators and does not explain the sign; nearly all actives have a fitted effect of over 65% in size
# Target sequence (P80244 whole entry, looked up): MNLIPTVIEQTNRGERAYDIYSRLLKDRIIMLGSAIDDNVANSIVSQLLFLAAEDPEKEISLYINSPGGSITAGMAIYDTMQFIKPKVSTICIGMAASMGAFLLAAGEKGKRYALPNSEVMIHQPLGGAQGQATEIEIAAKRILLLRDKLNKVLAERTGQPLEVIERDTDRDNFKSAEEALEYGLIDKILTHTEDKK
#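 Buffer: 100 mM Tris/HCl pH8, 100 mM KCl, 0.05% low protease BSA, 2.5% glycerol, 0.01% Tween-20. ClpP 10 microg/mL final; 20 min RT; delta FRET normalized to ADEP and DMSO controls.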
# DRD3 agonist = activates the human D3 dopamine receptor; AID 652048; 0.58% of 410,000 active; max activation, %; D3R DiscoveRx beta-arrestin cells, luminescence, 90 min; in the data active means max activation above about 30%; further: 0% is about no effect
# Target sequence (P35462 whole entry, looked up): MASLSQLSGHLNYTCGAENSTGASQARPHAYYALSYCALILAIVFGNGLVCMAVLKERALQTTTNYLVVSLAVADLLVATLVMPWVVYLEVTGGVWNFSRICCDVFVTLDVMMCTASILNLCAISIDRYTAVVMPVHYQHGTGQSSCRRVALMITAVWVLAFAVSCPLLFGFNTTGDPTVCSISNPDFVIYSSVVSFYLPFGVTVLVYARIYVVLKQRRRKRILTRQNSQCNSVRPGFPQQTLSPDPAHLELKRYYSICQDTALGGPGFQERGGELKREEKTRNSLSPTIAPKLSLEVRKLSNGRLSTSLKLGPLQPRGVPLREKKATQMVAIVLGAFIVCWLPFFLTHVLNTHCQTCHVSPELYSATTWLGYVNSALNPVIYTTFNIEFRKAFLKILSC
#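 Agonist-mode cell screen: cells plated at 1500/well and incubated overnight at 37 °C, then exposed to library compounds for 90 min at 37 °C. Detection reagent was added for 30–60 min at room temperature, and luminescence was read.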
# IL-1B inflam inh = blocks inflammasome-driven IL-1 beta release. 4.7% of 360,000 active. AID 743279. THP-1 LPS/ATP IL-1B secretion, AlphaLISA, 16 h; stronger effect = lower value. activity change, % at 57.5 µM; in the data active means activity change below about -50%; inconclusive means mostly about -30% to -49%; further: on the % scale 0 is the no-effect control and ±100 the full control effect
#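 Secreted IL-1B measured by AlphaLISA bead assay after 16 h compound exposure of THP-1 cells; compounds (final up to 57.5 uM) added 1 h before LPS (250 ng/mL) and ATP (1.25 mM) stimulation; lower signal means less secretion.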
# DRD3 antagonist = antagonists of human D3 dopamine receptor | max response, negative = inhibition, % | AID 652054 | D3R cells, DiscoveRx beta-arrestin luminescence, antagonist mode; stronger effect = lower value | 2.5% of 360,000 active; in the data active means max response below about -50%; inconclusive means no clear call, values can overlap the other calls; further: on the % scale 0 is the no-effect control and ±100 the full control effect
#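 Cells expressing the human receptor were seeded at 1500 cells/well, incubated overnight at 37 degrees C in 5% CO2, then exposed to library compounds with dopamine controls for 90 minutes at 37 degrees C before luminescent detection.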
# TDP1 cell noCPT = qHTS for Inhibitors of human tyrosyl-DNA phosphodiesterase 1 (TDP1): qHTS in cells in absence of CPT; Potency, µM (doses to about 46.2 µM), inactives show at the top dose activity change, negative = growth inhibition, most hits filed as inhibitors; DT40 Tdp1-/- hTDP1 cells, no CPT, ATP luminescence, 48 h; 15% of 420,000 active; AID 686978, 2013; further: potency means the concentration at half of the fitted maximal effect; on the % scale 0 is the no-effect control and ±100 the full control effect; nearly all actives have a fitted effect of over 55% in size
#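 Readout: luminescence from CellTiter-Glo after 30 min in the dark at RT. Cells: DT40 Tdp1-/- with stable hTDP1, 400/well. Exposure: compounds alone, ≥48 hr, 37 °C.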
# Active calls of the source: *; ? = inconclusive; . = not tested or not shown; [ ] = another dose, or the depositor's remark. Unless noted, the call rests on the fitted dose curve; in most records, active means well fitted inhibition curve with a large enough effect; inconclusive means small, poorly fitted or top-dose-only effect; inactive means flat fitted curve, though single readings scatter.
SMILES,TDP1 cell CPT,ClpP mod,DRD3 agonist,IL-1B inflam inh,DRD3 antagonist,TDP1 cell noCPT
Cc1ccc(-n2ncc3c(N4CCCCC4)ncnc32)cc1,?,-19%,1,.,.,?
Cc1ccc(NC(=O)CSc2nc3c(oc4ccccc43)c(=O)n2-c2ccc(F)cc2)c(C)c1,-22%,-6%,1,.,.,-23%
CCOC(=O)c1ccccc1NS(=O)(=O)c1c(-c2ccc(C)cc2)csc1C(=O)OC,6.5µM*,-24%,-6,.,.,5.8µM*
C=C(C)Cn1c(C2CC(=O)N(Cc3ccccc3)C2)nc2ccccc21 (stereo unspecified),?,1%,-7,-21,-6,?
O=C(CCn1c(=O)oc2ccccc21)N1CCN(c2ccccc2F)CC1,-8%,1%,31*,-3,-9,4%
Cc1ccc(C(c2nnnn2Cc2ccccc2)N2CCN(Cc3ccccc3)CC2)cc1 (stereo unspecified),?,1%,-8,?,?,16µM*
CCn1c(=O)c(C(=O)Nc2nc3ccccc3[nH]2)c(O)c2ccccc21,2.9µM*,-9%,4,25,-62*,2.6µM*
COC(=O)c1scc(-c2ccc(C)cc2)c1S(=O)(=O)Nc1cccc(Cl)c1C,?,-7%,-3,.,.,?
COc1ccc2[nH]cc(C(=O)CCl)c2c1,3.3µM*,1%,-4,-96*,-6,4.1µM*
Cc1ccc(CSc2ccc(S(=O)(=O)N3CCCC3)cn2)cc1,-13%,0%,-3,-1,-12,-24%
Cc1cccc(C)c1NC(=O)CN1CCN(C(=O)c2ccc(OCc3cn4ccccc4n3)cc2)CC1,-25%,.,0,20,-3,?
CCCCCCC1CC(CC(=O)Nc2ccc([N+](=O)[O-])cc2)C(=O)O1 (stereo unspecified),18µM*,4%,-21,-61*,?,?
Clc1ccc(C[n+]2cc(-c3ccccc3)n3c2CCC3)cc1Cl,6.5µM*,-2%,1,-67*,?,3.7µM*
COc1ccccc1NS(=O)(=O)c1cccc(C(=O)NCC(c2ccccc2OC)N2CCCC2)c1 (stereo unspecified),?,-9%,-20,-5,-14,?
CC(=O)Nc1cc(-c2ccoc2)cn2c(-c3ccccc3)cnc12,1µM*,-25%,6,-12,16,0.92µM*
COc1ccc([N+](=O)[O-])cc1N(CC(=O)NC(C(C)C)C(C)C)S(C)(=O)=O,-1%,.,1,-7,11,-18%
O=c1c2ccccc2c(C=Nc2cccc(O)c2)c(O)n1-c1ccc2c(c1)OCO2,6.5µM*,-2%,3,?,40,12µM*
COc1ccc(NC(=O)CS(=O)c2cccc(Cl)c2)cc1 (stereo unspecified),-20%,2%,3,5,2,17%
CCN(CC(=O)Nc1ccc(OC)cc1)C(=O)c1cccc(S(=O)(=O)N2CCN(c3ccccc3)CC2)c1,-5%,-5%,-2,-30,0,-16%
CCOC(=O)c1c(NC(=O)C2COc3ccccc3O2)sc(C(C)=O)c1C (stereo unspecified),7.3µM*,-5%,4,-15,34,6.5µM*
CC(=O)Nc1ccc(S(=O)(=O)N2CCN=C2SCc2ccc(C)cc2)cc1,?,0%,10,-25,10,?
C=CCn1cccc(C(=O)Nc2ccc(OC)c(Cl)c2)c1=O,6%,.,1,-29,1,?
Cc1nn(-c2ccccc2)c(C)c1/C=N/NC(=O)c1ccccc1NS(=O)(=O)c1cccs1,10%,-1%,-24,5,3,-21%
COc1ccc(/C=N\NC(=O)c2cc(O)c(O)c(O)c2)cc1CN1CCN(c2ccc(F)cc2)CC1,?,-5%,-9,21,-30,?
COc1ccc(-c2cccc(NC(=O)c3ccco3)c2)nn1,?,-1%,1,-10,0,26µM*
SMILES,TDP1 cell CPT,ClpP mod,DRD3 agonist,IL-1B inflam inh,DRD3 antagonist,TDP1 cell noCPT
Cn1c(=O)c2[nH]c(CNCc3ccccc3Cl)nc2n(C)c1=O,3.7µM*,-11%,3,-1,0,3.3µM*
COc1ccc(C2=Nn3c(nc4sc(C(=O)Nc5cccc(C)c5)c(C)c4c3=O)SC2)cc1,?,-2%,-16,.,.,?
O=C(CSCc1ccc(F)cc1)N1CCc2c([nH]c3ccccc23)C1c1ccccc1 (stereo unspecified),21µM*,-4%,2,.,.,15µM*
CC(C)(C)OC(=O)N1Cc2cc3ccccc3nc2C1,?,-2%,11,17,1,?
COc1cc(OC)c(/C=C/c2cc3ccccc3c[n+]2C)c(OC)c1,0.5µM*,-2%,.,.,.,1µM*
COC(=O)c1ccc(Nc2nnc(-c3ccc(C)c(S(=O)(=O)NCC4CCCO4)c3)c3ccccc23)cc1 (stereo unspecified),23µM*,-1%,-17,-63*,18,23µM*
COc1ccc(N2CCN(C(=O)[C@@H]3CCCN3C3=NS(=O)(=O)c4ccccc43)CC2)cc1,-11%,1%,1,-7,-12,-3%
CC1OC(n2cc(F)c(=O)[nH]c2=O)C(O)C1O (stereo unspecified),6.5µM*,.,.,.,.,3.7µM*
NCC(=O)NNC(=O)OCC1c2ccccc2-c2ccccc21,-18%,.,-5,-2,-3,-4%
COc1cc(C(=S)N2CCOCC2)ccc1OC(=O)/C=C/c1ccco1,-23%,-5%,-7,5,-7,-13%
O=C1CCN(Cc2cccc(C(F)(F)F)c2)CCN1Cc1ccccn1,4%[9.04 µM],.,.,.,.,-8%
COc1cccc(N2CCN(C(=O)c3cc4cc5cc(C)ccc5nc4s3)CC2)c1,-23%,-1%,-4,.,.,-28%
CCCCNC(=S)N/N=C/c1ccc(OCC(=O)Nc2c(C)cc(C)cc2C)c(OC)c1,-28%,.,4,27,0,?
Cc1cc(Cl)ccc1OCC(=O)NCCCN1CCOCC1,-4%,0%,-4,3,1,-9%
COc1ccc(/C=C2\SC(=S)N(CCC(=O)NCCCn3ccnc3)C2=O)cc1,?,0%,1,-27,-6,16µM*
CCCCOc1c(Br)cc(CNCCCN2CCOCC2)cc1OC,?,0%,-3,-66*,6,13µM*
Cc1ccc(-c2nc(C#N)c(NCc3ccco3)o2)cc1,-20%,20µM*,3,-9,13,?
Cc1ccc(NC(=O)C2CCCN(c3ncnc4c3nc3n4CCCCC3)C2)nc1 (stereo unspecified),13µM*,0%,-9,25,23,8.2µM*
CCCOC(=O)c1c(NC(=O)C(C)Sc2nc(-c3ccccc3)cc(C(F)(F)F)n2)sc(C(=O)N(C)C)c1C (stereo unspecified),?,-8%,-1,.,.,15µM*
COc1ccc(C2=CC(c3ccc(C)cc3)n3nnnc3N2)cc1 (stereo unspecified),?,25µM*,32*,2,-18,-29%
